Screening data: PubChem BioAssay, National Center for Advancing Translational Sciences (NCATS)
DT40 TDP1 no CPT: qHTS for Inhibitors of human tyrosyl-DNA phosphodiesterase 1 (TDP1): qHTS in cells in absence of CPT; DT40 Tdp1-/- hTDP1 cells, no CPT, ATP luminescence, 48 h; Potency, µM (top dose mostly 46.2 µM), for inactives: at the highest dose activity change, negative = growth inhibition, most hits filed as inhibitors; 420,000 tested, 15% active; also: potency is read from the fitted curve at half-maximal effect; nearly all actives have a fitted effect of over 55% in size
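A cellular qHTS used chicken DT40 cells lacking endogenous Tdp1 but carrying stably transfected human TDP1. Compounds were applied without camptothecin, and cell growth kinetics were judged by ATP-dependent luminescence after ≥48 hr.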
IL1B secr inh: blocks inflammasome-driven IL-1 beta release; THP-1 LPS/ATP IL-1B secretion, AlphaLISA, 16 h; active compounds read low; activity change, % at 57.5 µM; 360,000 tested, 4.7% active; AID 743279; in the data active = activity change below about -50%; inconclusive = mostly about -30% to -49%
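Secreted IL-1B measured by AlphaLISA bead assay after 16 h compound exposure of THP-1 cells; compounds (final up to 57.5 uM) added 1 h before LPS (250 ng/mL) and ATP (1.25 mM) stimulation; lower signal means less secretion.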
HT1080NT lethal: kills 2HG-producing HT-1080-NT fibrosarcoma cells | HT-1080-NT fibrosarcoma viability, CellTiter-Glo ATP luminescence, 48 h | Potency, µM (series often up to 46.1 µM), for inactives: at the highest dose activity, negative = less viability, hits mostly cytotoxic | 360,000 tested, 1.6% active | AID 686970;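 also: NT is the 2HG producing partner of a matched IDH1 knockdown line; potency is read from the fitted curve at half-maximal effect; 0% = DMSO-treated cells and -100% = media-only wells without cells; nearly all actives have a fitted effect of over 55% in size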
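Luminescent CellTiter-Glo readout after 48 hours of compound exposure at 37 degrees C defined viability of HT-1080-NT cells. Activity was normalized to DMSO wells and cell-free media wells; concentration-response curves were fitted and assigned curve classes.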
TDP1 cell CPT: DT40-hTDP1 cell growth loss with CPT. chicken DT40 Tdp1-/-;hTDP1 cells + 20 nM CPT, ATP luminescence, 48 h. Potency, µM (titrated, usually from 46.2 µM), without a hit: at the highest dose activity change, negative = growth inhibition, usual class: inhibitors. 420,000 tested, 12% active; also: potency is read from the fitted curve at half-maximal effect; nearly all actives have a fitted effect of over 55% in size
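Chicken DT40 Tdp1-/- cells complemented with human TDP1, 400 cells/well, exposed to compounds plus 20 nM camptothecin for at least 48 h at 37 C; viability read as ATP content by CellTiter-Glo luminescence.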
HT1080 IDH1KD tx: HT-1080 IDH1 knockdown cell toxicity (counter line); HT-1080 IDH1 knockdown viability, ATP luminescence, 48 h; Potency, µM (doses to about 46.1 µM), without a hit: at the highest dose activity, negative = toxicity, hits mostly cytotoxic; 360,000 tested, 2% active; AID 686971;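 also: potency is read from the fitted curve at half-maximal effect; 0% = DMSO wells and -100% = cell-free medium wells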
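IDH1KD HT-1080 cells, 750/well, RPMI + 5% FBS; compound pinned after 2 h settling; 48 h, 37 °C; CellTiter-Glo luminescence; % activity normalised to DMSO and no-cell wells; curves fitted, classed by r2 and efficacy.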
Starred values were filed as active, the others as inactive; [ ] = another dose, or the depositor's remark. In the library only some 19% were active in any assay of this set; here they are far more common. Unless noted, calls follow the shape of the dose curve; as a rule, active = well fitted curve in the direction sought with a large enough effect; inconclusive = small, poorly fitted or top-dose-only effect, or another doubt; inactive = no such curve, though single readings can be large; an effect the other way counts as inactive or inconclusive. Unless noted, % is scaled to controls: 0 for no effect and ±100 for the full control effect.

Results for CCOC(=O)c1cc2occc2n1CC(=O)Nc1ccc(OC)cc1OC ?
DT40 TDP1 no CPT: inconclusive; IL1B secr inh: 7; HT1080NT lethal: -4%; TDP1 cell CPT: 23µM*; HT1080 IDH1KD tx: -6%

Results for CC1Cc2cc(S(=O)(=O)CCC(=O)NCc3ccco3)ccc2N1C(=O)C1CC1 (centres undefined) ?
DT40 TDP1 no CPT: 2.9µM*; IL1B secr inh: 0; HT1080NT lethal: inconclusive; TDP1 cell CPT: 6.5µM*; HT1080 IDH1KD tx: inconclusive

How did CCCCCN(C(=O)CCC(=O)OCC(=O)N1CCC(C)CC1)c1c(N)n(CCCC)c(=O)[nH]c1=O do in these assays?
DT40 TDP1 no CPT: -14%; IL1B secr inh: 7; HT1080NT lethal: -3%; TDP1 cell CPT: -10%; HT1080 IDH1KD tx: 1%

What do the screens show for `COC(=O)C1(C(=O)OC)C[C@H](c2cccs2)N(Cc2ccccc2OC)[C@@H]1c1ccc(F)cc1`?
DT40 TDP1 no CPT: 15µM*; IL1B secr inh: -6; HT1080NT lethal: -24%; TDP1 cell CPT: 15µM*; HT1080 IDH1KD tx: -10%

How did O=C(CCNS(=O)(=O)c1ccc(OC(F)(F)F)cc1)Nc1cccc(S(=O)(=O)N2CCCC2)c1 do in these assays?
DT40 TDP1 no CPT: inconclusive; IL1B secr inh: -5; HT1080NT lethal: 0%; TDP1 cell CPT: 18µM*; HT1080 IDH1KD tx: -1%

Results for Cc1cc(=O)[nH]c(N/N=C/c2ccccc2C(F)(F)F)n1 ?
DT40 TDP1 no CPT: inconclusive; IL1B secr inh: 0; HT1080NT lethal: -12%; TDP1 cell CPT: -1%; HT1080 IDH1KD tx: -13%

What do the screens show for `COc1cc2c(cc1OC)C(C)=NCC2`?
DT40 TDP1 no CPT: -2%; IL1B secr inh: -13; HT1080NT lethal: 0%; TDP1 cell CPT: 16µM*; HT1080 IDH1KD tx: 0%

How did CCOc1ccc(NC(=O)[C@@H]2CCCN2C(=O)c2cccs2)cc1S(=O)(=O)N1CCCCC1 do in these assays?
DT40 TDP1 no CPT: 7%; IL1B secr inh: -2; HT1080NT lethal: 2%; TDP1 cell CPT: -2%; HT1080 IDH1KD tx: 16%

Results for O=C(Cn1cncn1)N/N=C/c1ccccc1O ?
DT40 TDP1 no CPT: 13µM*; IL1B secr inh: 37; HT1080NT lethal: -21%; TDP1 cell CPT: 15µM*; HT1080 IDH1KD tx: 0%

What do the screens show for `CC1CCN(S(=O)(=O)c2ccc3c(ccn3CCC(=O)N3CCCCC3)c2)CC1`?
DT40 TDP1 no CPT: 6.5µM*; IL1B secr inh: -7; HT1080NT lethal: -5%; TDP1 cell CPT: inconclusive; HT1080 IDH1KD tx: -6%

Results for CCN(CC)C(=O)CC(c1ccc2c(c1)OCO2)c1c(O)cc(OC)cc1OC (centres undefined) ?
DT40 TDP1 no CPT: -29%; IL1B secr inh: 3; HT1080NT lethal: 12%; TDP1 cell CPT: inconclusive; HT1080 IDH1KD tx: 10%

Results for CCOC(=O)c1csc(Nc2nc3ccc(F)cc3s2)n1 ?
DT40 TDP1 no CPT: 9.2µM*; IL1B secr inh: 110; HT1080NT lethal: -25%; TDP1 cell CPT: 21µM*; HT1080 IDH1KD tx: inconclusive

Results for COc1ccc(-n2c(=O)c3c4c(sc3n(Cc3ccccc3)c2=O)CN(C(C)=O)CC4)cc1OC ?
DT40 TDP1 no CPT: -19%; TDP1 cell CPT: 3%

How did Cc1ccc2nc(Cl)c3cc(C(=O)NCCCN(C)Cc4ccccc4)sc3c2c1 do in these assays?
DT40 TDP1 no CPT: 10µM*; TDP1 cell CPT: inconclusive

What do the screens show for `Cc1ccc(C(=O)Nc2nc3ccccc3n3nnnc23)cc1`?
DT40 TDP1 no CPT: -11%; IL1B secr inh: 7; HT1080NT lethal: 8%; TDP1 cell CPT: -17%; HT1080 IDH1KD tx: 11%

Results for COc1ccc(Cc2nnc(SCC(=O)N(C)CC(=O)Nc3ccc(C)cc3)o2)cc1 ?
DT40 TDP1 no CPT: inconclusive; IL1B secr inh: -13; HT1080NT lethal: 3%; TDP1 cell CPT: -27%; HT1080 IDH1KD tx: 2%
